This is part of a sample that, as a whole, favours compounds with a hit. Of some 83,000 tested, about 20% had one in any assay.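 Single-concentration screen, 48 h exposure, 96-well plates. Endpoint: percent growth. Below 10 = active.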 A number with no mark means an inactive call. Calls of active or inactive are those of the source.
What was measured:
Test in all cases: NCI-60 one-dose screen, 48 h (100 = growth as untreated, 0 = no growth, -100 = all killed)
Details in all cases: 10 µM
SK-MEL-2 melanoma = test system: SK-MEL-2 melanoma
EKVX NSCLC = test system: EKVX NSCLC
SN12C renal = test system: SN12C renal
UO-31 renal = test system: UO-31 renal
TK-10 renal = test system: TK-10 renal
ACHN renal = test system: ACHN renal
CAKI-1 renal = test system: CAKI-1 renal
A498 renal = test system: A498 renal
MOLT-4 leukemia = test system: MOLT-4 leukemia
CCRF-CEM leukemia = test system: CCRF-CEM leukemia

Compound	growth (SK-MEL-2 melanoma)	growth (EKVX NSCLC)	growth (SN12C renal)	growth (UO-31 renal)	growth (TK-10 renal)	growth (ACHN renal)	growth (CAKI-1 renal)	growth (A498 renal)	growth (MOLT-4 leukemia)	growth (CCRF-CEM leukemia)
CCCN(CCC)C(=O)[C@H](CC)[C@@H]1CC[C@@H](C)[C@@H]([C@H](C)[C@@H](O)[C@@H](C)C(=O)[C@H](CC)C2O[C@]3(C=C[C@@H](O)[C@]4(CC[C@@](C)([C@H]5CC[C@](O)(CC)[C@H](C)O5)O4)O3)[C@H](C)C[C@@H]2C)O1 (stereo partly specified)	0.709% (active)	-13.6% (active)	3.43% (active)	-16.8% (active)	20.7%	-2.43% (active)	-8.15% (active)	-20.3% (active)	15.3%	–
CC[C@@H](C(=O)[C@@H](C)[C@@H](O)[C@H](C)[C@@H]1O[C@@H]([C@@H](CC)C(=O)N(CC)CC)CC[C@@H]1C)C1O[C@]2(C=CC(=O)[C@]3(CC[C@@](C)([C@H]4CC[C@](O)(CC)[C@H](C)O4)O3)O2)[C@H](C)C[C@@H]1C (stereo partly specified)	11.4%	19.6%	16.8%	0.811% (active)	29.1%	6.1% (active)	7.58% (active)	36.6%	22.7%	–
COc1ccc(-c2cc(-c3ccc(Cl)cc3)nc(SCCCC(=O)NO)n2)cc1	0.495% (active)	-19.2% (active)	2.49% (active)	-40.9% (active)	13.8%	2.98% (active)	-0.0585% (active)	-19% (active)	9.27% (active)	–
COc1cc(-c2csc(NC(=O)Nc3ccc(Cl)c(C(F)(F)F)c3)n2)cc(OC)c1OC	-14.3% (active)	2.12% (active)	-11.3% (active)	-1.04% (active)	-4.34% (active)	-8.21% (active)	6.78% (active)	-15.7% (active)	2.65% (active)	–
CC[C@H]1OC(=O)[C@H](C)[C@@H](O[C@H]2C[C@@](C)(OC)[C@@H](O)[C@H](C)O2)[C@H](C)[C@@H](O[C@@H]2O[C@H](C)C[C@H](N(C)C)[C@H]2O)[C@](C)(OC)C/C(C)=C2/O[C@@]1(C)C=C2C	-17.3% (active)	75%	76.9%	50.5%	97.4%	24.5%	21.7%	83.9%	1.08% (active)	–
O=C1/C=C/[C@@H](O)[C@@H]2C[C@@H](O)C[C@H]2/C=C/CCC[C@H](C(F)(F)F)O1	-18.3% (active)	10.3%	4.4% (active)	-6.75% (active)	-21% (active)	3.63% (active)	4.59% (active)	-18.2% (active)	-0.315% (active)	1.24% (active)
Cc1[nH]c2ccccc2c1/C=N/Nc1ncnc2sc3c(c12)CCN(CC(=O)OC(C)(C)C)C3	92.6%	134%	85.3%	65.5%	101%	54.2%	47.2%	51.8%	46.5%	–
COc1ccc(Cl)cc1Nc1nc(C(F)(F)F)ccc1C(=O)N/N=C/c1cc(OC)c(OC)c(OC)c1	9.11% (active)	32.6%	25.1%	15.4%	20.2%	16%	27.6%	26.8%	9.62% (active)	9.22% (active)
COc1ccc2nc3cc(Cl)ccc3c(NCCCNCCO)c2c1	-87.7% (active)	-12.9% (active)	5.95% (active)	-11.5% (active)	-29.4% (active)	-9.61% (active)	18.7%	-57% (active)	2.6% (active)	-1.87% (active)
COc1ccc(/C=C/c2nnc(/C=C/c3ccc(OC)c(OC)c3)o2)cc1OC	20.3%	36.9%	22.1%	37.4%	45.5%	45.4%	51.4%	31.4%	20.3%	–
OCC1OC2C(NC(=S)N2c2ccccc2)C(O)C1O (stereo unspecified)	111%	101%	91.1%	101%	109%	103%	91.4%	95.1%	107%	93.6%
O=C(CCNC(=O)c1nc(-c2ccccc2)n(-c2ccc(Cl)cc2)n1)NO	91.7%	95.8%	103%	88.3%	94.4%	100%	97.3%	114%	98%	–
CCn1c(SCCc2ccccc2)nnc1-c1nn(-c2ccc(Cl)cc2Cl)c(-c2ccc(Cl)cc2)c1C	53.8%	52.6%	70.3%	53.5%	75.3%	61%	64.4%	96.6%	41.6%	–

From PubChem BioAssay (NCI)
